The source made the active and inactive calls. Rule for the calls: active = hit-call score of the fitted dose curve at least 0.9, where 1 is the maximum; inactive = score below 0.9.
Experiment: ATG_PPRE_CIS: Attagene CIS-FACTORIAL HepG2 Assay for human Peroxisome Proliferator-activated Response Element (PPRE) (AID 2282958)
Conditions: HepG2 PPRE cis-element reporter, Attagene transcription factor profiling; actives raise or lower the signal
Protocol: ATG_CIS is a cell-based, multiplexed-readout assay that uses HepG2, a human liver cell line, with measurements taken at 24 hours after chemical dosing in a 24-well plate.ATG_PPRE_CIS is one of 52 assay component(s) measured or calculated from the ATG_CIS assay. It is designed to make measurements of mRNA induction, a form of inducible reporter, as detected with fluorescence intensity signals by Reverse transcription polymerase chain reaction (RT-PCR) and Capillary electrophoresis technology.Data from the assay component ATG_PPRE_CIS was analyzed into 1 assay endpoint. This assay endpoint, ATG_PPRE_CIS, was analyzed with bidirectional fitting relative to DMSO as the negative control and baseline of activity. Using a type of inducible reporter, measures of mRNA for gain or loss-of-signal activity can be used to understand the reporter gene at the transcription factor-level as they relate to the gene PPARA and PPARD and PPARG. Furthermore, this assay endpoint can be referred to as a primary readout, because this assay has produced multiple assay endpoints where this one serves a reporter gene function. To generalize the intended target to other relatable targets, this assay endpoint is annotated to the nuclear receptor intended target family, where the subfamily is non-steroidal.
Human liver HepG2 cells are transiently transfected with multiple reporter transcription units (MRTUs) in 6-well plates using FuGene 6 reagent (Roche; 3 ml FuGene/1 mg DNA). The MRTU constructs are regulated by a cis-regulating element (promoter). […] A major difference between the CIS and TRANS system is that in CIS activities of endogenous TFs are measured, whereas the TRANS assay evaluates changes in activities of exogenous, chimeric NR-Gal4 proteins. […] At the end of 24 hour incubation, total RNA was isolated using TriZol reagent (Invitrogen). The isolated RNA is then reverse-transcribed using oligo(dT) primer and Mo-MLV reverse transcriptase (Invitrogen) with DNAse I (Ambion) treatment for 30 min. The one-tenth of the produced cDNA was amplified by PCR using Taq DNA polymerase (Invitrogen) and two reporter sequence-specific primers. The PCR products were fluorescently labeled by primer extension with 6-arboxyfluorescein (6-FAM) 5'-labeled reporter sequence-specific primer (2 min at 95 C, 20 s at 68 C and 10 min at 72 C) and these products were digested with 5U of HpaI (New England Biolabs) for 2h at 37 C. The fragments were purified using Qiaquick PCR columns (Qiagen), analyzed on an ABI 3130xL genetic analyzer (Applied Biosystems) with peak positions identified by using a set of X-rhodamine (ROX)-labeled MapMarker1000 molecular weight standards (BioVentures). The raw capillary electrophoresis data was processed using Attagraph software (Attagene).
In the case of CCO[Si](CCCN=C=O)(OCC)OCC, the outcome is reported as “inactive”.
In the case of CC/C=C\C/C=C\C/C=C\CCCCCCCC(=O)O, the AC50 is reported as 40.1 µM (active).
For CCCCCCCCCCc1ccccc1, the outcome was “inactive”.
With OC1CCCC1 the outcome was “inactive”.
In the case of [Cl][Bi]([Cl])([c]1ccccc1)([c]1ccccc1)[c]1ccccc1, the outcome is reported as “inactive”.
For CC(=O)OCc1ccco1, the outcome was “inactive”.
With c1ccc2c(c1)ccc1ncccc12 the outcome was “inactive”.
In the case of CC(=O)[C@@]1(O)CC[C@H]2[C@@H]3C[C@H](C)C4=CC(=O)C=C[C@]4(C)[C@@]3(F)[C@@H](O)C[C@@]21C, the outcome is reported as “inactive”.
With O=c1[nH]c(=O)c2[nH]c(=O)[nH]c2[nH]1 the outcome was “inactive”.
With CCCCCCCCCCCCCCCCCC#N the outcome was “inactive”.
For CCCCCCCC/C=C\CCCCCCCC(=O)O, the outcome was “inactive”.
With Cc1c(C)c([N+](=O)[O-])c(C(C)(C)C)c([N+](=O)[O-])c1C the outcome was “inactive”.
For CCc1c(C(=O)O)c(=O)cnn1-c1ccc(Cl)cc1, the outcome was “inactive”.
For CC(C)=CCCC(C)C=O (stereo not given), the outcome was “inactive”.
With COCCCOCCCOC the outcome was “inactive”.
For O=[N+]([O-])c1ccc(CO)cc1, the outcome was “inactive”.
For C/C=C\C/C=C/CCCCCCCCOC(C)=O, the outcome was “inactive”.
For CCOC(=O)CC, the outcome was “inactive”.
For O=C(Nc1cccc(C(F)(F)F)c1)c1cc(Br)cc(Br)c1O, the outcome was “inactive”.
For O=S(=O)(O)c1cc(S(=O)(=O)O)c2ccc3c(S(=O)(=O)O)cc(S(=O)(=O)O)c4ccc1c2c43, the outcome was “inactive”.
For CC(C)CC(O)Cc1ccccc1 (stereo not given), the outcome was “inactive”.
With CC(C)C1=CC2=CC[C@@H]3[C@](C)(CCC[C@@]3(C)C(=O)O)[C@H]2CC1 the outcome was “inactive”.
With CCOC(=O)NNc1nncc2ccccc12 the outcome was “inactive”.
For CCCCCC/C=C/C=O, the AC50 was 15 µM (active).
For O=C1C=CC(=O)O1, the outcome was “inactive”.
For C=CC(=O)OCCOC1C2CCC1C1CC=CC12 (stereo not given), the outcome was “inactive”.
For C#CC1(O)CC[C@H]2[C@@H]3CCC4=CCCC[C@@H]4[C@H]3CC[C@@]21C (stereo not given in full), the AC50 was 33.4 µM (active).
For Cc1cc(C)c(C)cc1C, the outcome was “inactive”.
With Cc1ccc2oc(=O)ccc2c1 the outcome was “inactive”.
In the case of Cc1cc(C)c(C)c(O)c1, the outcome is reported as “inactive”.
For CCCCCCC(O)CO (stereo not given), the outcome was “inactive”.
With N[C@H]1C(O)O[C@H](CO)[C@H](O)[C@@H]1O (stereo not given in full) the outcome was “inactive”.
For CO[Si](CCC1CCC2OC2C1)(OC)OC (stereo not given), the outcome was “inactive”.
In the case of Cn1c([N+](=O)[O-])cnc1COC(N)=O, the outcome is reported as “inactive”.
In the case of C=C(C)C(=O)OCC(C)C, the outcome is reported as “inactive”.
In the case of COC(=O)/C=C/C(C)=C\C=C\C(C)=C\C=C\C=C(C)\C=C\C=C(C)\C=C\C(=O)O, the outcome is reported as “inactive”.
In the case of CC(C)CCCCCOC(=O)CCS, the outcome is reported as “inactive”.
For CC(C)(Oc1ccc(C2CC2(Cl)Cl)cc1)C(=O)O (stereo not given), the AC50 was 48.3 µM (active).
With C[Si](C)(C)O[Si](O)(O)O the outcome was “inactive”.
For O=CN1CCCCC1, the outcome was “inactive”.

Source: PubChem BioAssay (EPA / NIEHS)
